Screening results as filed in PubChem.
In the library only some 4.1% were active in any assay of this set; here they are far more common.
BoNT F protease: BoNT/F light chain protease inhibitors, primary screen, biochemical, flow cytometry, MLPCN library. Multiplex microsphere protease cleavage assay. inhibition, % at 10 µM. 0.22% of 360,000 active. AID 588497, 2011; in the data active = inhibition above about 35%, passing the limit was not always enough; inconclusive = no clear call, values can overlap the other calls; also: plate controls were buffer without enzyme for full effect and enzyme alone for no effect
MazEF act: activators of E. coli MazEF toxin-antitoxin RNase, primary screen, biochemical, fluorescence, uHTS; AID 504720, 2011; FAM/BHQ RNA-DNA oligo cleavage fluorescence, 5 h; activation, % at 20 µM; 0.32% of 350,000 active; in the data active = activation above about 50%
Bead autofluor: compound fluorescence in toxin protease inhibitor counterscreen | compound autofluorescence counterscreen, microsphere flow cytometry; hits give high values | 3.1% of 360,000 active | fluorescence intensity (concentration not given with the values); in the data active = fluorescence intensity above about 16000; inconclusive = no clear call, values can overlap the other calls
Anthrax LF prot: Bacillus anthracis LF protease inhibitors, primary screen, biochemical, multiplex microsphere, MLPCN library; Lethal factor (Bacillus anthracis), P15917; multiplex microsphere protease cleavage assay; inhibition, % at 10 µM; 0.12% of 360,000 active; AID 588501, 2011; in the data active = inhibition above about 30%; inconclusive = no clear call, values can overlap the other calls; also: plate controls were buffer without enzyme for full effect and enzyme alone for no effect
BoNT-A LC inh2: BoNT/A light chain protease inhibitors, primary screen, biochemical, flow cytometry, MLPCN library | Botulinum neurotoxin type A light chain protease (Clostridium botulinum A str. ATCC 3502) | multiplex microsphere protease substrate cleavage | inhibition, % at 10 µM | 0.17% of 360,000 active | AID 588499, 2011; in the data active = inhibition above about 30%; inconclusive = no clear call, values can overlap the other calls; also: plate controls were buffer without enzyme for full effect and enzyme alone for no effect
DUSP3 inh: VHR1 phosphatase inhibitors, primary screen, biochemical, absorbance, uHTS | Dual specificity protein phosphatase 3 (Homo sapiens), P51452 | recombinant VHR phosphatase, pNPP absorbance | inhibition, % at 13.3 µM | 0.52% of 290,000 active | AID 1654, 2009; in the data active = inhibition above about 50%
BoNTA LC inh 1: BoNT/A light chain protease inhibitors, confirmation, biochemical, flow cytometry, cherry pick 1 | inhibition, % at 10 µM | multiplex microsphere protease assay | 3% of 720 active | shares compounds with BoNT F protease; in the data active = inhibition above about 32%
BoNT-F LC CP1: BoNT/F light chain protease inhibitors, confirmation, biochemical, flow cytometry, cherry pick 1. shares compounds with BoNT F protease. multiplex microsphere protease cleavage assay. inhibition, % at 10 µM. 720 tested, under 10 active
LF protease CP1: Bacillus anthracis LF protease inhibitors, confirmation, biochemical, multiplex microsphere, cherry pick 1; shares compounds with BoNT F protease; multiplex microsphere protease cleavage assay; inhibition, % at 10 µM; 720 tested, under 10 active; AID 602142, 2011
The depositor's hits bear a star; ? = inconclusive; . = no result shown. Unless noted, no rule for the calls is given here.

SMILES	BoNT F protease	MazEF act	Bead autofluor	Anthrax LF prot	BoNT-A LC inh2	DUSP3 inh	BoNTA LC inh 1	BoNT-F LC CP1	LF protease CP1
CN(C)/C=N/c1ncc(C(=O)c2ccc(Cl)cc2Cl)s1	-3	1	4572	-2	-1	2	.	.	.
Cc1cccc(-n2nc3c(c2NC(=O)C2CC2)CS(=O)(=O)C3)c1C	-1	7	5727	1	2	21	.	.	.
COc1ccccc1CN1CC(C(=O)NC2(c3ccccc3)CC2)CCC1=O (stereo not drawn)	2	2	4317	-2	-1	23	.	.	.
COc1cc(NS(=O)(=O)c2ccc(C)cc2)c2c(c1N)C(=O)c1ccccc1C2=O	-11	-13	4076	-4	4	.	.	.	.
COc1cccc(-c2ncc3ccccn23)c1	-4	-2	3261	11	5	22	2	-2	-1
COC(=O)[C@]12CCCCC=C1N(Cc1ccco1)C(=O)[C@H](CC(=O)NCc1cccc(C(F)(F)F)c1)C2	5	.	4224	-1	-1	.	.	.	.
CCOC(=O)C1CCCN(c2nnnn2-c2ccccc2)C1 (stereo not drawn)	4	8	4018	0	1	-10	.	.	.
O=C(Nc1cnn(Cc2ccc(F)cc2)c1)c1cc2nc(-c3ccco3)cc(C(F)(F)F)n2n1	4	8	3265	-3	0	16	1	4	-4
CCOC(=O)N1CCN(C(=O)c2cc(S(=O)(=O)N3CCc4ccccc43)ccc2OC)CC1	0	2	?	?	3	.	.	.	.
COc1ccc2nc(C)cc(NCc3ccc(F)cc3)c2c1	134*	-137	84261*	14	16	-8	-11	74*	7
CCC(=O)Nc1nnc(S(=O)(=O)N(C)c2cc(C)cc(C)c2)s1	42*	-1	3945	8	-2	40	1	1	1
CSc1ccc(CN2CCCC(CNC(=O)c3ccc(F)cc3)C2)cc1 (stereo not drawn)	0	-1	5740	4	0	22	.	.	.
Cc1ccc2nc(C)c(C(=O)N/N=C/c3cccs3)n2c1	-5	10	2133	-2	0	-5	.	.	.
O=S(=O)(Nc1ccc(Cl)nn1)c1ccccc1	38*	-4	4098	0	6	17	-2	-1	-3
CSc1ccc(C(=S)N2CCN(C)CC2)cc1	-3	0	10696	-2	-1	-4	.	.	.
O=c1[nH]c(NCCO)nc2c1C1(CCCCC1)Cc1ccccc1-2	-16	-7	4790	-2	-1	8	.	.	.
CCCCCn1c(=O)c(C(=O)Nc2ncccc2C)c(O)c2ccccc21	38*	7	4119	-1	-5	20	0	-7	-4
CCCCC(=O)NCc1ccc2c(c1)cc(C)n2C	17	-6	10959	47*	43*	11	2	-5	-1
Cc1ccc(CN2CCNC(=O)C2CC(=O)O)cc1 (stereo not drawn)	-8	-2	5174	-5	0	20	.	.	.
COc1ccc(CCNC(=O)c2c(Cl)ccc(Cl)c2OC)cc1OC	13	1	4331	-3	3	17	.	.	.
CCOC(=O)CSc1nc2sc3c(c2c(=O)n1-c1ccc(OC)cc1)CCN(C)C3	?	6	4383	3	42*	-7	2	-4	-3
COc1ccc(CCNC(=O)CC2Nc3cc(C)c(C)cc3NC2=O)cc1OC (stereo not drawn)	9	7	9323	-4	1	8	.	.	.
Cc1ccc(OCCNC(=O)c2ccccc2O)cc1	36*	9	4460	12	-1	16	-1	-11	-3
O=C(Nc1ccc2nsnc2c1)c1cccs1	8	-6	4524	2	1	-11	.	.	.
CCc1ccc(-c2cc(C(F)(F)F)n3nc(C(=O)Nc4cnn(Cc5ccccc5C)c4)cc3n2)s1	10	-9	10727	2	4	2	2	0	-4
